Among the test systems are INSRR; INSR; IRAK1; IRAK3; IRAK4; ITK.
Conditions in all cases: concentration: 1 μM, replicates: in singlicate; n = 1
The test system of test [1] is JAK1(JH1domain-catalytic).
For test [2], the system named is JAK1(JH2domain-pseudokinase).
In test [3] the test system is JAK2(JH1domain-catalytic).
For test [4], the system named is JAK3(JH1domain-catalytic).
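Further: KINOMEscan kinase panel screen.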

Consider `Cc1ccc(NC(=O)c2cccc(C#N)c2)cc1-c1ccc(C(=O)Nc2ccncc2)cc1` [GSK1398463], for which the “%Inh” value in the test on INSRR is 2%; with INSR, 6%; in the test with IRAK1 it was 24%; with IRAK3, 9%; with IRAK4 it was 21%; in the test on ITK, 16%. The “%Inh” value in test [1] stood at 3%; in test [2] it was 6%; in test [3] it was 39%; in test [4] it was 0%.
As for `FC(F)(F)c1ccc(-c2nn3ncccc3c2-c2ccnc(Nc3cccc(C(F)(F)F)c3)n2)cc1` [GW828205], the “%Inh” value in the test with INSRR is 0%; with INSR it was 0%; in the test on IRAK1 it was 0%; with IRAK3 it was 11%; with IRAK4, 0%; with ITK, 15%. In addition, the “%Inh” value in [1] is 0%; in test [2] it was 5%; in [3], 0%; in test [4], 0%.
Take `CN1CCC(n2cnc(-c3ccc(F)cc3)c2-c2ccnc(NC3CCNCC3)n2)CC1` [SB-229482]: the “%Inh” value with INSRR was found to be 0%; in the test with INSR, 0%; in the test on IRAK1, 20%; with IRAK3, 0%; in the test on IRAK4, 4%; in the test with ITK, 0%. The “%Inh” value turned out to be 0% in test [1], 0% in test [2], 18% in test [3] and 0% in [4].
With `Fc1cccc(COc2ccc(Nc3ncnc4sc(-c5ccc[nH]5)cc34)cc2Cl)c1` [GW707818], the “%Inh” value is on record as 0% with INSRR; 13% in the test on INSR; 20% with IRAK1; 0% in the test with IRAK3; 0% with IRAK4; 0% with ITK. The “%Inh” value in [1] stood at 18%; in test [2], 4%; in test [3], 100%; in [4] it was 0%.
For `Fc1cccc(COc2ccc(Nc3ncnc4cc[nH]c34)cc2Cl)c1`, the “%Inh” value in the test on INSRR was found to be 0%; in the test with INSR, 0%; with IRAK1 it was 6%; with IRAK3, 0%; in the test with IRAK4, 4%; in the test on ITK, 13%. Also, the “%Inh” value in [1] came to 0%; in test [2], 36%; in [3] it was 19%; in [4] it was 0%.
On to `Cn1ccc2ncnc(Oc3ccc(NC(=O)Nc4cccnc4)c(Cl)c3)c21`, for which the “%Inh” value is on record as 0% in the test on INSRR; 6% in the test on INSR; 0% in the test with IRAK1; 12% with IRAK3; 6% in the test on IRAK4; 11% in the test on ITK. Further, the “%Inh” value in [1] was found to be 12%; in test [2], 4%; in [3], 0%; in [4], 21%.
In the case of `Nc1n[nH]c2nnc(-c3ccccc3)cc12` [SB-517389], the “%Inh” value is 0% with INSRR; 0% in the test with INSR; 22% with IRAK1; 0% with IRAK3; 25% with IRAK4; 13% with ITK. The “%Inh” value in test [1] turned out to be 13%; in test [2] it was 8%; in [3] it was 42%; in test [4] it was 0%.
Consider `Cc1cc(N2CCC(NS(=O)(=O)c3ccc(F)cc3)CC2)nc(Nc2cccc(C#N)c2)n1.O=C(O)C(F)(F)F` [GSK1653537], for which the “%Inh” value in the test with INSRR is reported as 0%; in the test on INSR, 0%; in the test on IRAK1, 0%; in the test with IRAK3, 0%; in the test with IRAK4 it was 4%; with ITK, 1%. Also, the “%Inh” value in test [1] was 7%; in [2] it was 0%; in [3], 6%; in test [4], 0%.
For the compound `CS(=O)(=O)CCNCc1ccc(-c2ccc3ncnc(Nc4ccc(OCc5ccccc5)c(Cl)c4)c3c2)o1.Cl` [GW574783], the “%Inh” value in the test on INSRR was 24%; in the test with INSR, 7%; in the test on IRAK1 it was 0%; in the test on IRAK3, 12%; with IRAK4, 0%; with ITK, 0%. Besides, the “%Inh” value amounted to 9% in test [1], 0% in [2], 14% in [3] and 0% in test [4].
Regarding `COc1cc2c(Nc3cccc(NC(=O)c4ccccc4)c3)ncnc2cc1OCCCN1CCOCC1` [GSK223810], the “%Inh” value in the test on INSRR is listed as 7%; in the test on INSR, 10%; with IRAK1, 0%; in the test on IRAK3, 41%; with IRAK4, 0%; in the test on ITK it was 9%. The “%Inh” value in test [1] came to 0%; in [2], 0%; in test [3], 4%; in test [4], 0%.
Regarding `Fc1cccc(COc2ccc(Nc3ncnc4nn5ccccc5c34)cc2Cl)c1` [GW689066], the “%Inh” value is listed as 0% in the test with INSRR; 8% in the test with INSR; 8% in the test on IRAK1; 0% with IRAK3; 0% with IRAK4; 3% in the test on ITK. Also, the “%Inh” value in [1] was 2%; in test [2], 0%; in [3], 0%; in test [4] it was 0%.
On to `Nc1nccc2scc(-c3ccc4c(c3)CCN4C(=O)Cc3cc(F)ccc3F)c12` [GSK2587663], for which the “%Inh” value in the test with INSRR was determined as 0%; in the test on INSR, 0%; in the test on IRAK1, 17%; in the test on IRAK3 it was 10%; in the test with IRAK4, 7%; with ITK it was 18%. Moreover, the “%Inh” value is reported as 14% in test [1], 0% in test [2], 0% in test [3] and 0% in test [4].
Consider `O=C(NCCCN1CCCC1=O)c1cnc(NCc2cc(Cl)ccc2Cl)nc1NC1CCNCC1`, for which the “%Inh” value is 13% with INSRR; 0% in the test with INSR; 37% in the test with IRAK1; 0% in the test with IRAK3; 2% in the test with IRAK4; 0% in the test with ITK. The “%Inh” value in test [1] is 1%; in [2], 4%; in test [3], 33%; in test [4], 0%.
Take `Cl.O=S(=O)(c1cccc(F)c1)c1ccc(Nc2ncnc3cc(Br)sc23)cc1Cl` [GSK306886]: the “%Inh” value is 0% in the test on INSRR; 13% with INSR; 32% in the test on IRAK1; 0% with IRAK3; 0% in the test with IRAK4; 0% with ITK. Further, the “%Inh” value is given as 15% in test [1], 0% in test [2], 2% in test [3] and 0% in test [4].
Take `Cl.c1ccc(Cn2ncc3cc(Nc4ncnc5ccccc45)ccc32)cc1` [GW273749]: the “%Inh” value with INSRR is listed as 0%; in the test with INSR, 3%; in the test with IRAK1, 0%; in the test on IRAK3 it was 0%; with IRAK4, 9%; in the test with ITK, 0%. The “%Inh” value in test [1] worked out at 8%; in [2] it was 0%; in test [3], 11%; in test [4], 0%.
With `Cl.Fc1ccccc1COc1ccc(Nc2ncnc3ccc(-c4nnc(C(F)(F)F)o4)cc23)cc1Cl` [GW424170], the “%Inh” value in the test with INSRR stood at 0%; with INSR, 0%; with IRAK1, 0%; with IRAK3 it was 0%; in the test with IRAK4, 0%; in the test with ITK, 4%. Also, the “%Inh” value is recorded as 7% in test [1], 0% in [2], 6% in test [3] and 0% in test [4].
For `COc1ccc(Nc2nccc(N3CCC(NC(=O)Nc4ccc5c(c4)OCO5)C3)n2)cc1` (stereo not drawn) [GSK1379745], the “%Inh” value with INSRR worked out at 0%; in the test with INSR it was 0%; with IRAK1, 11%; with IRAK3, 11%; in the test with IRAK4 it was 6%; with ITK, 6%. The “%Inh” value in test [1] worked out at 0%; in test [2], 0%; in test [3] it was 19%; in [4] it was 0%.
As to `COc1ccc(Nc2nccc(N3CCC(NC(=O)c4cccc(NC(C)=O)c4)C3)n2)cc1` (stereo not drawn) [GSK1379732], the “%Inh” value in the test with INSRR is on record as 0%; in the test with INSR, 0%; in the test with IRAK1 it was 24%; with IRAK3, 0%; with IRAK4, 0%; with ITK, 0%. Further, the “%Inh” value in test [1] is 15%; in [2], 0%; in test [3] it was 22%; in test [4], 0%.

These data come from publication PMC5540273 (PLoS ONE, 2017).
